# Where a chain is given by its changes, count along the chain named.
# Legend:
# Assay in all cases: yeast three-hybrid, YBZ-1, SC-Leu-His + 0.5 mM 3-AT, 4 days
# Conditions in all cases: tags: N-Gal4 AD-HA kept; label: inside an RPR1-promoter hybrid RNA with tandem MS2 sites; ssRNA
# PUM1 PUF domain R8-QWN = PUM1 PUF domain R8-QWN (Homo sapiens, UniProt Q14671 828-1176, N1122Q;Y1123W;Q1126N)
# Outline: (§1)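 Matching RNA elements and Pumilio-1 PUF domain libraries, randomized at the three base-contacting residues of every repeat, were co-expressed from a centromeric plasmid in strain YBZ-1 (LexA–MS2 coat fusion, HIS3 reporter). The repeat regions were PCR-amplified and Illumina-sequenced from cells grown four days on SC-Leu (input) or SC-Leu-His + 0.5 mM 3-AT (selection). The interaction score is the log change in variant frequency from input to selection. It is computed in log2, with a pseudocount of 1 for absent variants.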
# PUM1 PUF domain R8-KRA = PUM1 PUF domain R8-KRA (Homo sapiens, UniProt Q14671 828-1176, N1122K;Y1123R;Q1126A)
# Outline: as §1
# PUM1 PUF domain R8-FHK = PUM1 PUF domain R8-FHK (Homo sapiens, UniProt Q14671 828-1176, N1122F;Y1123H;Q1126K)
# Outline: as §1
# PUM1 PUF domain R5-NDI = PUM1 PUF domain R5-NDI (Homo sapiens, UniProt Q14671 828-1176, C1007N;R1008D;Q1011I)
# Outline: as §1
# PUM1 PUF domain R5-KYF = PUM1 PUF domain R5-KYF (Homo sapiens, UniProt Q14671 828-1176, C1007K;R1008Y;Q1011F)
# Outline: as §1
# PUM1 PUF domain R5-SNR = PUM1 PUF domain R5-SNR (Homo sapiens, UniProt Q14671 828-1176, C1007S;R1008N;Q1011R)
# Outline: as §1
# PUM1 PUF domain R5-DQR = PUM1 PUF domain R5-DQR (Homo sapiens, UniProt Q14671 828-1176, C1007D;R1008Q;Q1011R)
# Outline: as §1
# PUM1 PUF domain R5-HRP = PUM1 PUF domain R5-HRP (Homo sapiens, UniProt Q14671 828-1176, C1007H;Q1011P)
# Outline: as §1
# PUM1 PUF domain R8-LWK = PUM1 PUF domain R8-LWK (Homo sapiens, UniProt Q14671 828-1176, N1122L;Y1123W;Q1126K)
# Outline: as §1
# PUM1 PUF domain R6-TWL = molecular target: T1, PUM1 PUF domain R6-TWL (Homo sapiens, UniProt Q14671 828-1176, N1043T;Y1044W;Q1047L)
# T1 sequence: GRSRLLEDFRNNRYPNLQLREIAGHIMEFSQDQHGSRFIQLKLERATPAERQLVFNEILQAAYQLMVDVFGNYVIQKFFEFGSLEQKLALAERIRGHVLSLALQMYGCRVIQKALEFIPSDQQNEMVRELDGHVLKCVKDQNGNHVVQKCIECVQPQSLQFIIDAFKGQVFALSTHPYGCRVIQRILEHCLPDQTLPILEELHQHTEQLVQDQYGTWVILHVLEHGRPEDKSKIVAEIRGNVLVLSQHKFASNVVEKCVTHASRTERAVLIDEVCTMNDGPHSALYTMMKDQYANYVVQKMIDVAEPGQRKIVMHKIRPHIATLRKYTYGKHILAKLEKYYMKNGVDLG
# Outline: as §1
# PUM1 PUF domain R3-GFF = PUM1 PUF domain R3-GFF (Homo sapiens, UniProt Q14671 828-1176, C935G;R936F;Q939F)
# Outline: as §1
# PUM1 PUF domain R6-LYC = molecular target: T2, PUM1 PUF domain R6-LYC (Homo sapiens, UniProt Q14671 828-1176, N1043L;Q1047C)
# T2 sequence: T1 sequence with T216L, W217Y, L220C
# Outline: as §1
# PUM1 PUF domain R1-GRS = PUM1 PUF domain R1-GRS (Homo sapiens, UniProt Q14671 828-1176, S863G;Q867S)
# Outline: as §1
# PUM1 PUF domain R1-KSS = PUM1 PUF domain R1-KSS (Homo sapiens, UniProt Q14671 828-1176, S863K;R864S;Q867S)
# Outline: as §1
# PUM1 PUF domain R5-QRW = PUM1 PUF domain R5-QRW (Homo sapiens, UniProt Q14671 828-1176, C1007Q;Q1011W)
# Outline: as §1
# PUM1 PUF domain R6-TYE = molecular target: T3, PUM1 PUF domain R6-TYE (Homo sapiens, UniProt Q14671 828-1176, N1043T;Q1047E)
# T3 sequence: T1 sequence with W217Y, L220E
# Outline: as §1
# PUM1 PUF domain R3-GVE = PUM1 PUF domain R3-GVE (Homo sapiens, UniProt Q14671 828-1176, C935G;R936V;Q939E)
# Outline: as §1
# PUM1 PUF domain R3-TWG = PUM1 PUF domain R3-TWG (Homo sapiens, UniProt Q14671 828-1176, C935T;R936W;Q939G)
# Outline: as §1
# PUM1 PUF domain R7-EFG = PUM1 PUF domain R7-EFG (Homo sapiens, UniProt Q14671 828-1176, S1079E;N1080F;E1083G)
# Outline: as §1
sequence,measurement,setting,value
GGCUAGAACUAGUGGAUCCCCCGGCGCCCGGCGGCUCGAGCCCGGGUAAGCGUAAAUAGUCUGCAUGCCGCCGGGCGCCAUGCCUGCAGGUCGACUCUAGAAAACAUG,binding signal,PUM1 PUF domain R8-QWN,3.25 log2 enrichment (interaction score)
same,binding signal,PUM1 PUF domain R8-KRA,2.55 log2 enrichment (interaction score)
same,binding signal,PUM1 PUF domain R8-FHK,3.34 log2 enrichment (interaction score)
GGCUAGAACUAGUGGAUCCCCCGGCGCCCGGCGGCUCGAGCCCGGGUAAGUGUUAAUAGUCUGCAUGCCGCCGGGCGCCAUGCCUGCAGGUCGACUCUAGAAAACAUG,binding signal,PUM1 PUF domain R5-NDI,3.04 log2 enrichment (interaction score)
same,binding signal,PUM1 PUF domain R5-KYF,3.92 log2 enrichment (interaction score)
same,binding signal,PUM1 PUF domain R5-SNR,4.01 log2 enrichment (interaction score)
same,binding signal,PUM1 PUF domain R5-DQR,1.66 log2 enrichment (interaction score)
same,binding signal,PUM1 PUF domain R5-HRP,3.28 log2 enrichment (interaction score)
GGCUAGAACUAGUGGAUCCCCCGGCGCCCGGCGGCUCGAGCCCGGGUAAGUGUAAAUAGUCUGCAUGCCGCCGGGCGCCAUGCCUGCAGGUCGACUCUAGAAAACAUG,binding signal,PUM1 PUF domain R8-LWK,4.16 log2 enrichment (interaction score)
same,binding signal,PUM1 PUF domain R6-TWL,0.99 log2 enrichment (interaction score)
same,binding signal,PUM1 PUF domain R8-KRA,1.2 log2 enrichment (interaction score)
same,binding signal,PUM1 PUF domain R3-GFF,5.53 log2 enrichment (interaction score)
same,binding signal,PUM1 PUF domain R6-LYC,3.91 log2 enrichment (interaction score)
GGCUAGAACUAGUGGAUCCCCCGGCGCCCGGCGGCUCGAGCCCGGGUAAGUGUAAAUCGUCUGCAUGCCGCCGGGCGCCAUGCCUGCAGGUCGACUCUAGAAAACAUG,binding signal,PUM1 PUF domain R1-GRS,2.75 log2 enrichment (interaction score)
same,binding signal,PUM1 PUF domain R1-KSS,4.09 log2 enrichment (interaction score)
GGCUAGAACUAGUGGAUCCCCCGGCGCCCGGCGGCUCGAGCCCGGGUAAGUGUCAAUAGUCUGCAUGCCGCCGGGCGCCAUGCCUGCAGGUCGACUCUAGAAAACAUG,binding signal,PUM1 PUF domain R5-SNR,6.17 log2 enrichment (interaction score)
same,binding signal,PUM1 PUF domain R5-DQR,3.91 log2 enrichment (interaction score)
same,binding signal,PUM1 PUF domain R5-QRW,0.43 log2 enrichment (interaction score)
same,binding signal,PUM1 PUF domain R5-HRP,1.78 log2 enrichment (interaction score)
GGCUAGAACUAGUGGAUCCCCCGGCGCCCGGCGGCUCGAGCCCGGGUAAGUGAAAAUAGUCUGCAUGCCGCCGGGCGCCAUGCCUGCAGGUCGACUCUAGAAAACAUG,binding signal,PUM1 PUF domain R6-TYE,3.51 log2 enrichment (interaction score)
same,binding signal,PUM1 PUF domain R6-TWL,5.21 log2 enrichment (interaction score)
same,binding signal,PUM1 PUF domain R6-LYC,3.19 log2 enrichment (interaction score)
GGCUAGAACUAGUGGAUCCCCCGGCGCCCGGCGGCUCGAGCCCGGGUAAGUGUAAGUAGUCUGCAUGCCGCCGGGCGCCAUGCCUGCAGGUCGACUCUAGAAAACAUG,binding signal,PUM1 PUF domain R3-GVE,3.97 log2 enrichment (interaction score)
same,binding signal,PUM1 PUF domain R3-TWG,4.61 log2 enrichment (interaction score)
GGCUAGAACUAGUGGAUCCCCCGGCGCCCGGCGGCUCGAGCCCGGGUAAGUGUGAAUAGUCUGCAUGCCGCCGGGCGCCAUGCCUGCAGGUCGACUCUAGAAAACAUG,binding signal,PUM1 PUF domain R5-QRW,4.36 log2 enrichment (interaction score)
GGCUAGAACUAGUGGAUCCCCCGGCGCCCGGCGGCUCGAGCCCGGGUAAGUCUAAAUAGUCUGCAUGCCGCCGGGCGCCAUGCCUGCAGGUCGACUCUAGAAAACAUG,binding signal,PUM1 PUF domain R7-EFG,3.46 log2 enrichment (interaction score)
GGCUAGAACUAGUGGAUCCCCCGGCGCCCGGCGGCUCGAGCCCGGGUAAGUGUAAUUAGUCUGCAUGCCGCCGGGCGCCAUGCCUGCAGGUCGACUCUAGAAAACAUG,binding signal,PUM1 PUF domain R3-TWG,0.73 log2 enrichment (interaction score)
